Shown are actives, neighbours in structure and some others; about 7.3% of the full set was active somewhere.
p53 reactivation – qHTS assay for re-activators of p53 using a Luc reporter | H1299 p53-A138V BP100-luciferase reporter, luminescence, 24 h | Potency, µM (highest dose often 92.2 µM), usual class: activators | 320,000 compounds, 0.063% hits | AID 504706, 2011; further: nearly all actives have a fitted effect of over 45% in size
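p53-null H1299 cells stably carrying temperature-sensitive p53-A138V and a BP100-luciferase reporter were pinned with compounds (4-point, 1:5 series) and held 24 hrs at 37 deg C. Luminescence was read 10 min after detection reagent.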
ELG1 genotox – qHTS screen for small molecules that induce genotoxicity in human embryonic kidney (HEK293T) cells expressing luciferase-tagged ELG1 | HEK293T ELG1-luciferase reporter, luminescence, 16 h | Potency, µM (series often up to 46 µM), most hits filed as activators | 330,000 compounds, 1.3% hits | AID 504466, 2011; further: nearly all actives have a fitted effect of over 60% in size
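Genotoxic stress is detected as increased luminescence from luciferase-tagged ELG1 in HEK293T cells, measured with ONE-Glo after a 16 hr treatment at 37 °C.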
Rab9 prom act – qHTS Assay for Rab9 Promoter Activators | 320,000 compounds, 2.8% hits | Potency, µM (series often up to 9.22 µM), most hits filed as activators | AID 485297, 2010 | Huh7 Rab9 promoter-luciferase reporter, luminescence, 24 h; further: nearly all actives have a fitted effect of over 60% in size
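Luminescence read-out: Huh7 cells stably expressing Rab9-luciferase, treated 24 h with compound at 37 °C, then lysed with luciferase reagent for 10 min at ambient before reading.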
SMN2 splice enh – qHTS Assay for Enhancers of SMN2 Splice Variant Expression; HEK293 SMN2-luciferase splicing reporter, luminescence, 30-36 h; Potency, µM (titrated, usually from 46.1 µM), actives largely listed as activators; 210,000 compounds, 2.8% hits; AID 1458, 2008; further: nearly all actives have a fitted effect of over 55% in size
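qHTS luciferase splicing reporter: luminescence rises when SMN2 exon 7 is included in transfected HEK293 cells. Compound exposure lasted 30-36 h at 37C, with 4.5 mM final sodium butyrate as control, followed by a ONE-Glo read.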
NPC1 prom act – qHTS Assay for NPC1 Promoter Activators. Huh7 NPC1 promoter luciferase reporter, 24 h. Potency, µM (top dose mostly 9.22 µM), actives largely listed as activators. 320,000 compounds, 2.4% hits. AID 485313, 2010; further: nearly all actives have a fitted effect of over 60% in size
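Luciferase expression driven by the NPC1 promoter was measured in stably transfected Huh7 cells after a 24 h compound incubation, using a luciferase reagent and a luminescence read.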
FLuc modulator – qHTS profiling assay for firefly luciferase inhibitor/activator using purifed enzyme and Km concentrations of substrates (counterscreen for miR-21 project). Luciferin 4-monooxygenase (Photinus pyralis), P08659. purified FLuc, Km substrates, luminescence inhibition. Potency, µM (top dose mostly 57.5 µM), hits mostly inhibitors. 360,000 compounds, 6.9% hits; further: nearly all actives have a fitted effect of over 55% in size
Target sequence (P08659 whole entry, looked up): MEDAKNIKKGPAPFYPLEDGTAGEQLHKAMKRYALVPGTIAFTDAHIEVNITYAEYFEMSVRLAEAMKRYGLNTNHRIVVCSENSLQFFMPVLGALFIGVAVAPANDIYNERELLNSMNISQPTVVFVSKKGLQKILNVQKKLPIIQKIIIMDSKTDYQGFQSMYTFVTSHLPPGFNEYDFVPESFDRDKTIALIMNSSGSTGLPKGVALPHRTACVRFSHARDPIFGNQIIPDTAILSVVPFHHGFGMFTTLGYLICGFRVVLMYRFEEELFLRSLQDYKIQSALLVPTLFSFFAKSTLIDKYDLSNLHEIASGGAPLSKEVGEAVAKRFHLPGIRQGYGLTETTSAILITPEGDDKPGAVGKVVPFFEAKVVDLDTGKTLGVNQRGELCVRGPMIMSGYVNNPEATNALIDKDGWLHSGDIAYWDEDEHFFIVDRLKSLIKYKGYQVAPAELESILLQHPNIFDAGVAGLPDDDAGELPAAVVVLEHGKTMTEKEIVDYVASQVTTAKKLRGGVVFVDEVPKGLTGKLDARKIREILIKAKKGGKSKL
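Purified P. pyralis luciferase, 10 nM final, with Km-level 10 uM D-luciferin and 10 uM ATP in 50 mM Tris acetate pH 7.5, 10 mM Mg acetate, 0.01% Tween-20, 0.05% BSA; 6-point qHTS titration about 60 µM downward; luminescence read.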
Numbers stand for hits. The call rests on the fitted dose curve; in most records, active means well fitted curve in the direction sought with a large enough effect; inconclusive means small, poorly fitted or top-dose-only effect, or another doubt; inactive means no such curve, though single readings can be large; an effect the other way counts as inactive or inconclusive.

C/C=C\C=C/C(=O)Nc1cccc(C2=NOC3(C2)C[C@@H](C(N)=O)N(C(=O)c2ccccc2)C3)c1 (stereo partly drawn) was read as p53 reactivation inactive, ELG1 genotox inactive, Rab9 prom act inactive, NPC1 prom act inactive and FLuc modulator 17µM.
`CCc1ccccc1N(CC)C(=O)c1cc2c(s1)-c1ccccc1OC2` gave SMN2 splice enh inactive and FLuc modulator inactive.
Screening CCCNc1ccc(S(=O)(=O)N(CC)CC)cn1 returned p53 reactivation inactive, ELG1 genotox inactive, Rab9 prom act inactive, SMN2 splice enh 5.6µM, NPC1 prom act inactive and FLuc modulator inactive.
`CCOc1ccccc1NC(=O)COc1ccc(S(=O)(=O)NC2CCCCC2)cc1` gave SMN2 splice enh inactive and FLuc modulator 8.5µM.
Screening S=C(Nc1ccccc1)Nc1ccc(Cl)cc1Cl returned p53 reactivation inconclusive, ELG1 genotox 20.6µM, Rab9 prom act inconclusive, SMN2 splice enh inactive, NPC1 prom act 3.16µM and FLuc modulator 26.9µM.
COc1ccc(-c2csc(N3C(=N)SCC3=O)n2)cc1 was read as p53 reactivation inactive, ELG1 genotox 1.64µM, Rab9 prom act 0.398µM, SMN2 splice enh 1µM, NPC1 prom act 0.447µM and FLuc modulator 0.426µM.
Cc1ccc(-n2ncc3c(NC4CCCC4)ncnc32)cc1 was read as FLuc modulator 0.38µM.
Screening CC(C)N(Cc1cc2ccccc2[nH]c1=O)C(=O)C1CCCCC1 returned p53 reactivation inactive, ELG1 genotox inactive, Rab9 prom act inactive, SMN2 splice enh inactive, NPC1 prom act inactive and FLuc modulator inactive.
Screening CCCOc1ccccc1C1Oc2nc(SC)nnc2-c2ccccc2N1C(C)=O (stereo not drawn) returned SMN2 splice enh inactive and FLuc modulator inactive.
For CCOC(=O)CC(CC(C)=O)C(=O)OCC (stereo not drawn) the results were SMN2 splice enh inactive.
For C/C(N)=C(/C#N)C(=O)CSc1nnc(-c2ccccc2Br)o1 the results were p53 reactivation inconclusive, ELG1 genotox 2.6µM, Rab9 prom act 0.4µM, SMN2 splice enh 2.8µM, NPC1 prom act 0.45µM and FLuc modulator 0.85µM.
CCOc1ccc(-c2nc(SCC(=O)NCCOC)c(-c3ccc(OC)c(OC)c3)[nH]2)cc1 was read as SMN2 splice enh inactive and FLuc modulator inactive.
`CCOC(=O)C1CCN(C(=O)c2cc3cc4cc(OC)ccc4nc3o2)CC1` gave p53 reactivation inconclusive, ELG1 genotox inactive, Rab9 prom act 3.2µM, SMN2 splice enh 11µM, NPC1 prom act inconclusive and FLuc modulator inconclusive.
`COc1ccc(-c2cn3c(n2)sc2cc(C(=O)NCc4ccccc4)ccc23)cc1` gave FLuc modulator inactive.
`COc1ccc(OCC(=O)NCCc2c[nH]c3ccccc23)cc1` gave p53 reactivation inactive, ELG1 genotox inactive, Rab9 prom act inactive, NPC1 prom act inactive and FLuc modulator inactive.
For Nc1nc(-c2ccc(C(=O)O)cc2)cs1 the results were p53 reactivation inactive, ELG1 genotox inactive, Rab9 prom act inactive, SMN2 splice enh inactive, NPC1 prom act inactive and FLuc modulator inactive.
COc1cc(F)ccc1S(=O)(=O)N1CCN(Cc2ccccc2)CC1 was read as p53 reactivation inactive, ELG1 genotox inactive, Rab9 prom act inactive, NPC1 prom act inactive and FLuc modulator inactive.
Screening CC(=O)N(/N=C1/C(=O)Nc2ccccc21)c1ccccc1 returned p53 reactivation inconclusive, ELG1 genotox inactive, Rab9 prom act inconclusive, NPC1 prom act inconclusive and FLuc modulator inactive.
Screening Nc1c2c(nc3ccc(Br)cc13)N(Cc1ccccc1)CC2 returned p53 reactivation inactive, ELG1 genotox inactive, Rab9 prom act inactive, SMN2 splice enh inactive, NPC1 prom act inactive and FLuc modulator 17µM.
For COc1ccc(CCNC(=O)C2CCCN(c3nc4c(C)cc(C)cc4s3)C2)cc1OC (stereo not drawn) the results were SMN2 splice enh 2.82µM and FLuc modulator inconclusive.
Screening Cc1ccc(-c2nn(-c3ccccc3)cc2C=C2C(=O)CC(C)(C)CC2=O)cc1 returned p53 reactivation inactive, ELG1 genotox inactive, Rab9 prom act inactive, SMN2 splice enh inactive, NPC1 prom act inactive and FLuc modulator 23.9µM.
O=C(Cn1cc(SCc2ccc(Cl)cc2)c2ccccc21)N1CCOCC1 was read as p53 reactivation inconclusive, ELG1 genotox inactive, Rab9 prom act inactive, SMN2 splice enh inconclusive, NPC1 prom act inactive and FLuc modulator 23.9µM.
COc1ccc(C(=O)Nc2nc3cc4c(cc3s2)OCCO4)c(OC)c1 was read as p53 reactivation inactive, ELG1 genotox inconclusive, Rab9 prom act inactive, NPC1 prom act inactive and FLuc modulator 0.953µM.
Screening CC(C)(C)c1ccc(-c2nc(-c3ccncc3)no2)cc1 returned p53 reactivation inconclusive, ELG1 genotox inconclusive, Rab9 prom act 0.447µM, SMN2 splice enh inactive, NPC1 prom act 0.398µM and FLuc modulator 0.953µM.
`NC(CCC(=O)N[C@@H](CS)C(=O)NCC(=O)O)C(=O)O` (stereo partly drawn) gave SMN2 splice enh inactive.
`CC(C)(C)NC(=O)COc1ccc(-c2ccccc2)cc1` gave p53 reactivation inactive, ELG1 genotox inconclusive, Rab9 prom act inactive, SMN2 splice enh inactive, NPC1 prom act inconclusive and FLuc modulator 19µM.
Screening CCCCCOC(=O)c1[nH]c2c(c1C)C(=O)C(C(=O)OC)C(C)C2 (stereo not drawn) returned p53 reactivation inactive, ELG1 genotox inactive, Rab9 prom act inconclusive, SMN2 splice enh inactive, NPC1 prom act inactive and FLuc modulator 11µM.
For COc1ccc(NC(=O)c2ccc3snnc3c2)cc1 the results were p53 reactivation inconclusive, ELG1 genotox inconclusive, Rab9 prom act 2.8µM, SMN2 splice enh 13µM, NPC1 prom act inconclusive and FLuc modulator 9.5µM.
`O=C(NCCSc1ncc(-c2ccc(F)cc2)[nH]1)c1ccc2c(c1)OCO2` gave p53 reactivation inactive, ELG1 genotox inactive, Rab9 prom act inactive, NPC1 prom act inactive and FLuc modulator inconclusive.
For O=C(NCCSc1ccccn1)c1ccc(Cl)cc1Cl the results were p53 reactivation inactive, ELG1 genotox inactive, Rab9 prom act 1.1µM, SMN2 splice enh 3.2µM, NPC1 prom act 0.79µM and FLuc modulator inconclusive.
CC1CCc2c(sc3nc(CSc4nnnn4C)[nH]c(=O)c23)C1 (stereo not drawn) was read as p53 reactivation inactive, ELG1 genotox inactive, Rab9 prom act inactive, NPC1 prom act inactive and FLuc modulator inconclusive.
For Cn1c(=O)c(-c2cc(Br)ccc2N)nc2ccccc21 the results were p53 reactivation inconclusive, ELG1 genotox inconclusive, Rab9 prom act inconclusive, SMN2 splice enh inactive, NPC1 prom act inactive and FLuc modulator 24µM.
For O=C(NNC(=O)c1ccc(NC(=O)c2ccccc2)cc1)c1ccc(F)cc1 the results were p53 reactivation inactive, ELG1 genotox 18.3µM, Rab9 prom act inactive, NPC1 prom act inactive and FLuc modulator inactive.
COc1ccc(OC(=O)CCc2c[nH]c3ccccc23)cc1 was read as p53 reactivation inactive, ELG1 genotox inactive, Rab9 prom act inactive, SMN2 splice enh inactive, NPC1 prom act inactive and FLuc modulator inconclusive.
Screening NS(=O)(=O)c1ccc(CNC(=O)CNC(=O)c2ccc(Br)o2)cc1 returned p53 reactivation inactive, ELG1 genotox inactive, Rab9 prom act inconclusive, NPC1 prom act inactive and FLuc modulator inactive.
